An excerpt weighted towards active compounds, which were near 19% of everything screened.
TDP1 block – qHTS Assay for Inhibitors of Tyrosyl-DNA Phosphodiesterase (TDP1); Potency, µM (series often up to 130 µM), inactives show at the top dose activity change, negative = inhibition, most hits filed as inhibitors; 0.28% of 350,000 active; AID 485290, 2010; recombinant TDP1, AlphaScreen DNA substrate cleavage; Tyrosyl-DNA phosphodiesterase 1 (Homo sapiens), Q9NUW8; further: potency means the concentration at half of the fitted maximal effect; on the % scale 0 is the no-effect control and ±100 the full control effect; nearly all actives have a fitted effect of over 40% in size
Target sequence (Q9NUW8 whole entry, looked up): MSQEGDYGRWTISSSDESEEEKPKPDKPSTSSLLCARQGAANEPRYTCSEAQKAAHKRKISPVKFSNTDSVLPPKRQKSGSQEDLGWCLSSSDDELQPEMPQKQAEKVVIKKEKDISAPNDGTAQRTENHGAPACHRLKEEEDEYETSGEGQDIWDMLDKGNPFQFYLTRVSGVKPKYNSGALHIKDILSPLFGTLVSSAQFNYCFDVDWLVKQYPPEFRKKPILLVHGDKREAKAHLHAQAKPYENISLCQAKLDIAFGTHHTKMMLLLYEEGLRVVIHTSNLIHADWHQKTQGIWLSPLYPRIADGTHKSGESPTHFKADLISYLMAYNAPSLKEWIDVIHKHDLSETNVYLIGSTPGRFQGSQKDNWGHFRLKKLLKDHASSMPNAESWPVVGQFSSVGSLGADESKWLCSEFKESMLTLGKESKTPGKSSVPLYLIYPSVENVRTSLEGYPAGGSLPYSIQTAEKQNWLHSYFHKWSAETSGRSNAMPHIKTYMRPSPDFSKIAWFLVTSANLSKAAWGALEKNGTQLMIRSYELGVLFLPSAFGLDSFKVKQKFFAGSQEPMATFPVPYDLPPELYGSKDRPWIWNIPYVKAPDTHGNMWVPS
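AlphaScreen read-out: signal falls as enzyme removes the 3' tyrosine-FITC from a 5'-biotinylated DNA oligo (15 nM, 5 min, RT). Enzyme was E. coli-made recombinant Tdp1 at 1 nM, exposed to compound for 15 min beforehand; beads 10 ug/ml, 10 min.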
DT40 TDP1 no CPT – qHTS for Inhibitors of human tyrosyl-DNA phosphodiesterase 1 (TDP1): qHTS in cells in absence of CPT; Potency, µM (series often up to 46.2 µM), without a hit: at the highest dose activity change, negative = growth inhibition, actives largely listed as inhibitors; 15% of 420,000 active; DT40 Tdp1-/- hTDP1 cells, no CPT, ATP luminescence, 48 h; AID 686978, 2013; further: potency means the concentration at half of the fitted maximal effect; on the % scale 0 is the no-effect control and ±100 the full control effect; nearly all actives have a fitted effect of over 55% in size
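Growth kinetics read by CellTiter-Glo luminescence after ≥48 hr at 37 °C. Cells: DT40 Tdp1-/- stably carrying human TDP1, 400 per well, compound exposure in the absence of CPT (DMSO vehicle).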
HepG2 viability – qHTS for Inhibitors of TGF-b: Cytotox Counterscreen; HepG2 CAGA-GFP viability, ATP luminescence, 18 h; Potency, µM (highest dose often 46.1 µM), for inactives: top-dose activity change, negative = cytotoxicity, most hits filed as cytotoxic; 0.76% of 410,000 active; further: potency means the concentration at half of the fitted maximal effect
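HepG2 CAGA-GFP cells (1000/well, DMEM with 1% FBS) received compound, then TGF-beta at 500 pg/mL final, and were incubated 18 hours at 37 degrees C. Viability was read by CellTiter-Glo luminescence. Media-only wells were set as complete cell-killing and DMSO as no toxicity.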
IL-1B inflam inh – qHTS for Inhibitors of Inflammasome Signaling: IL-1-beta AlphaLISA Primary Screen; THP-1 LPS/ATP IL-1B secretion, AlphaLISA, 16 h; stronger effect = lower value; activity change, % at 57.5 µM; 4.7% of 360,000 active; AID 743279, 2014; in the data active means activity change below about -50%; inconclusive means mostly about -30% to -49%; further: on the % scale 0 is the no-effect control and ±100 the full control effect
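THP-1 cells pretreated 1 hr with compounds (up to 57.5 uM final), then stimulated with LPS (250 ng/mL final) plus ATP (1.25 mM final); secreted IL-1B measured by AlphaLISA after 16 hr, decreased signal indicating inhibition.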
TGFb inhibitor – qHTS for Inhibitors of TGF-b. 1.2% of 410,000 active. HepG2 CAGA-GFP TGF-b/SMAD3 reporter, GFP fluorescence, 18 h; TGF-beta stimulated, 500 pg/mL final. Potency, µM (top dose mostly 46.1 µM), without a hit: top-dose activity, negative = inhibition, usual class: inhibitors; further: potency means the concentration at half of the fitted maximal effect; on the % scale 0 is the no-effect control and ±100 the full control effect; nearly all actives have a fitted effect of over 65% in size
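HEPG2 CAGA-GFP, 1000 cells/well; 2 h settle, 37 C; cpd via pin tool; TGF-b 500 pg/mL final; 18 h, 37 C; GFP imaging ex488/em500-530; %Activity normalised to -TGF-b and +DMSO controls; CRC fit, curve class.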
DT40 TDP1 CPT – qHTS for Inhibitors of human tyrosyl-DNA phosphodiesterase 1 (TDP1): qHTS in cells in presence of CPT; chicken DT40 Tdp1-/-;hTDP1 cells + 20 nM CPT, ATP luminescence, 48 h; Potency, µM (highest dose often 46.2 µM), without a hit: at the highest dose activity change, negative = growth inhibition, hits mostly inhibitors; 12% of 420,000 active; AID 686979, 2013; further: potency means the concentration at half of the fitted maximal effect; on the % scale 0 is the no-effect control and ±100 the full control effect; nearly all actives have a fitted effect of over 55% in size
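Chicken DT40 Tdp1-/- cells stably complemented with human TDP1 were seeded at 400 cells/well in medium containing 20 nM camptothecin, exposed to pin-transferred compounds, and grown at 37 °C for at least 48 hr. Viability was read as ATP luminescence.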
* = called active by the depositor; u = inconclusive; x = not tested or not shown; [ ] = dose if it differs, or a comment. Unless noted, the call rests on the fitted dose curve; in most records, active means well fitted curve in the direction sought with a large enough effect; inconclusive means small, poorly fitted or top-dose-only effect, or another doubt; inactive means no such curve, though single readings can be large; an effect the other way counts as inactive or inconclusive.

SMILES	TDP1 block	DT40 TDP1 no CPT	HepG2 viability	IL-1B inflam inh	TGFb inhibitor	DT40 TDP1 CPT
COc1cccc2c1Oc1nc(-c3ccccc3)nc(SCC(=O)N3CCCCC3)c1C2	-1%	u	-7%	x	u	u
Cc1ccc(NCc2ccc(O)c3ncccc23)c(F)c1	1%	x	x	x	x	x
Cn1c(=O)cc(OCC(=O)NCCCN2CCN(c3cccc(Cl)c3)CC2)c2ccccc21	5%	16µM*	-36%	-18	-15%	u
CN(CCOc1ccc(Cl)cc1)c1ccc(S(=O)(=O)N2CCCCC2)cn1	-2%	23µM*	-14%	0	-6%	18µM*
CC(C)C1C(=O)N(Cc2cn(CCC3OCCO3)nn2)CCS(=O)(=O)N1Cc1ccc(-c2ccc(Cl)c(Cl)c2)cc1 (stereo unspecified)	x	0.92µM*	-61%	-27	u	2.1µM*
COc1ccc(NC(=O)CN(c2ccc(OC)c(Cl)c2)S(=O)(=O)c2ccccc2)cc1	x	u	-4%	-1	-9%	u
Cc1nc(Nc2cccc(F)c2)c2oc3ccccc3c2n1	x	u	-18%	-6	0%	u
O=C1CCSC2(C(=O)N(Cc3ccccc3)c3ccccc32)N1c1ccccc1 (stereo unspecified)	1%	15µM*	-51%	x	u	9.2µM*
O=C(c1cccs1)c1c[nH]cc1-c1ccccc1	x	-20%	-160%	-57*	-20%	-6%
Cc1ccc(NC(=O)c2sc3ncn(CC(=O)N4CCN(c5ccccn5)CC4)c(=O)c3c2C)cc1F	4%	-17%	-9%	34	-10%	u
CCOC(=O)CNC(=O)O[C@H]1C(=O)c2ccc(OC)cc2O[C@@H]1c1ccc2c(c1)OCO2	6%	x	x	x	x	x
Cc1nn(-c2ccccc2)c(C)c1/C=N/NC(=O)c1cc(O)cc(O)c1	0%	-14%	-9%	-7	4%	2%
Cc1csc2nc(-c3cccc(NC(=O)C(C)C)c3)cn12	-3%	u	-2%	x	-1%	u
Cc1nn(C)cc1/C=N/NC(=O)CSc1ccccn1	x	1%	-4%	5	7%	8%
COCC1=Cc2cc3c(cc2C(C(C(=O)OC)C(=O)OC)N1C(=O)OC)OCO3 (stereo unspecified)	4%	x	x	x	x	x
COc1ccc2c(Cl)cc(NC(=O)Nc3c(C)cccc3C)nc2c1	x	18µM*	-1%	11	6%	13µM*
CCCCCCc1nc2nc(Cl)c(Cl)nc2[nH]1	x	8.2µM*	4%	11	4%	18µM*
CC1(c2ccc3noc(-c4ccc(Cl)cc4)c3c2)OCCO1	0%	u	0%	-15	11%	u
COc1ccccc1OCCn1cc(/C=N/NC(=O)c2ccncc2)c2ccccc21	x	18µM*	0%	-7	-21%	-28%
COCc1cc(=O)[nH]c(/N=C(\N)Nc2cccc(C)c2)n1	4%	1%	-11%	-9	19%	-7%
CCCC[C@H](NC(=O)[C@@H]1CCCN1C(=O)[C@H]1CCCN1C(=O)[C@H](Cc1ccccc1)NC(=O)[C@@H](Cc1c[nH]c2ccccc12)NC(=O)[C@H](C)NC(=O)[C@H](CCCN=C(N)N)NC(=O)OC(C)(C)C)C(N)=O	6%	x	x	x	x	x
CNc1ncnc2ccc(-c3cccc(OC)c3)cc12	x	23µM*	x	x	x	16µM*
C(=C\c1nccc2c1[nH]c1ccccc12)/c1ccccc1	1%	15µM*	20µM*	-2	u	u
CSc1nc2ccc(Nc3nc(N4CCOCC4)nc(N4CCOCC4)n3)cc2s1	3%	16µM*	-25%	x	24%	23µM*
Cc1ccc(NC(=O)C2CCN(S(=O)(=O)c3c(C)noc3/C=C/c3ccco3)CC2)cc1C	2%	13µM*	-3%	x	-16%	u
SMILES	TDP1 block	DT40 TDP1 no CPT	HepG2 viability	IL-1B inflam inh	TGFb inhibitor	DT40 TDP1 CPT
Cc1ccc(C(=O)NCCC2=CCCCC2)cc1S(=O)(=O)N1CCCCC1	-1%	u	-6%	-58*	u	u
CC(C)(C)c1ccc(C(=O)NCC(c2cccnc2)N2CCc3ccccc3C2)cc1 (stereo unspecified)	6%	1.8µM*	-60%	x	u	2.3µM*
O=C(CN1C(=O)NC2(CCCC2)C1=O)Nc1ccc(F)c(Cl)c1	x	-11%	9%	-5	0%	16%
Cc1ccc(NC(=O)C2=C(O)c3sccc3N(C)S2(=O)=O)cc1	9%	21µM*	4%	-17	-26%	u
C=CCC[C@H](Cc1ccc(F)cc1)C(=O)OC[C@H](Cc1c[nH]c2ccccc12)NC(=O)[C@@H](CC=C)CC(=O)N[C@@H](CO)Cc1ccccc1	1%	16µM*	13µM*	69	u	5.8µM*
COc1ccc(NC(=O)C2C(c3ccccc3)C2(Cl)Cl)c(OC)c1 (stereo unspecified)	4%	u	-6%	u	u	-29%
COc1cc(/C=N/Nc2nc(Nc3ccccc3)nc(-n3nc(C)cc3C)n2)cc(OC)c1OC	5%	18µM*	-29%	-64*	u	23µM*
COc1ccc(-c2[nH]ncc2N=Nc2ccccc2)cc1	0%	u	-31%	-68*	u	u
COc1ccc2[nH]c(C)c(CCNC(=S)Nc3cccc(C)c3C)c2c1	3%	21µM*	-43%	8	u	u
COc1ccc(-c2cccc([C@H]3[C@@H]4C=CCC[C@@]4(C)C(=O)N3Cc3ccccc3)c2)cc1	0%	16µM*	-16%	-16	u	23µM*
CC(C)(C)OC(=O)N1CCC(c2c(C(=O)N3CCOCC3)cnn2-c2ccccc2Cl)CC1	3%	1%	4%	x	-31%	5%

Screening results deposited in PubChem BioAssay by National Center for Advancing Translational Sciences (NCATS).
